Source: PubChem BioAssay (NCI)
The panel holds about 83,000 compounds, 20% with a hit somewhere; the sample as a whole holds those more often.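 Cells were grown in 96-well plates and exposed to the test compound at a single concentration for 48 hours; results are reported as percent growth, with values below 10 considered active.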 A number with no mark means an inactive call. The source made the active and inactive calls.

Columns and labels:
Experiment in all cases: NCI-60 one-dose screen, 48 h (100 = growth as untreated, 0 = no growth, -100 = all killed)
Details in all cases: 10 µM unless noted
HCT-15 colon = test system: HCT-15 colon
HT29 colon = test system: HT29 colon
SNB-75 CNS = test system: SNB-75 CNS
SNB-19 CNS = test system: SNB-19 CNS
PC-3 prostate = test system: PC-3 prostate
UACC-62 melanoma = test system: UACC-62 melanoma
LOX IMVI melanoma = test system: LOX IMVI melanoma
SK-MEL-28 melanoma = test system: SK-MEL-28 melanoma
SK-MEL-2 melanoma = test system: SK-MEL-2 melanoma
EKVX NSCLC = test system: EKVX NSCLC
SN12C renal = test system: SN12C renal
UO-31 renal = test system: UO-31 renal
TK-10 renal = test system: TK-10 renal
ACHN renal = test system: ACHN renal
CAKI-1 renal = test system: CAKI-1 renal
A498 renal = test system: A498 renal
CCRF-CEM leukemia = test system: CCRF-CEM leukemia
MOLT-4 leukemia = test system: MOLT-4 leukemia
SK-MEL-5 melanoma = test system: SK-MEL-5 melanoma

Structure (SMILES) | growth (HCT-15 colon) | growth (HT29 colon) | growth (SNB-75 CNS) | growth (SNB-19 CNS) | growth (PC-3 prostate) | growth (UACC-62 melanoma) | growth (LOX IMVI melanoma) | growth (SK-MEL-28 melanoma) | growth (SK-MEL-2 melanoma) | growth (EKVX NSCLC) | growth (SN12C renal) | growth (UO-31 renal) | growth (TK-10 renal) | growth (ACHN renal) | growth (CAKI-1 renal) | growth (A498 renal) | growth (CCRF-CEM leukemia) | growth (MOLT-4 leukemia) | growth (SK-MEL-5 melanoma) [%]
CON1C(=O)CC[C@]2(C)[C@H]3CC[C@@H]4C([C@@]5(C)CCC(=O)O5)CC[C@@]4(C)[C@]3(C)CC[C@H]2C1(C)C (stereo partly specified) | 99.8% | 94.6% | 71.5% | 96.5% | 87.4% | 87.2% | 95.1% | 107% | 94.6% | 93.3% | 95.2% | 94.4% | 97.8% | 96.6% | 75.7% | 99.6% | 96.9% | 90.6% | 
COc1cccc(-c2nc3sccn3c2-c2ccnc(NCCCNS(=O)(=O)c3cccc(F)c3)c2)c1 | 13.7% | 38.7% | 29.3% | 55% | 13.6% | -32.7% (active) | 23.7% | 42.6% | 7.47% (active) | 31% | 28.5% | 11.4% | 61.1% | 20.7% | 19.7% | 64.4% | 9.96% (active) | 3.29% (active) | 
Cc1ccc2oc(=O)cc(C3c4ccc([nH]4)C(c4cc(=O)oc5ccc(C)cc45)c4ccc([nH]4)C(c4cc(=O)oc5ccc(C)cc45)c4ccc([nH]4)C(c4cc(=O)oc5ccc(C)cc45)c4ccc3[nH]4)c2c1 (stereo unspecified) | -46.9% (active) | -75.7% (active) | -42% (active) | -29.6% (active) | -27.2% (active) | -57% (active) | -70.6% (active) | -53.2% (active) | -73.1% (active) | -19.3% (active) |  | -24.7% (active) | -22.2% (active) | -18.6% (active) | -13.6% (active) | -81.1% (active) | -18% (active) | -22.4% (active) | 
CC1=C[C@H]2c3c(c(O)c(O)c4oc(-c5ccccc5)cc(=O)c34)[C@H](c3cc(O)c(O)c4oc(-c5ccccc5)cc(=O)c34)[C@H]2C(C)(C)C1 | 11.3% | 9.18% (active) | -8.01% (active) | 11.9% | 5.35% (active) | -46.3% (active) | -86.5% (active) | 8% (active) | -3.08% (active) | 14.5% | 1.79% (active) | -50.2% (active) | 28.4% | 2.25% (active) | -27% (active) |  | 4.65% (active) | 5.24% (active) | 
O=C(/C=C/C=C/c1ccc2c(c1)OCO2)N/N=C\c1ccc(O)cc1O | 17% | 48.1% | 64% | 49.3% | 38% | 14.3% | 9.69% (active) | 42.1% |  | 20.2% | 32.8% | 11.4% | 31% | 14.4% | 9.65% (active) |  | 18% | 13.3% | 
COc1ccc(-c2cc(C(=O)N=Nc3c(O)[nH]c4ccc(Br)cc34)no2)cc1 | 100% | 100% | 66.1% | 92% | 95.8% | 101% | 96% | 113% |  | 94.4% | 93.6% | 77.6% | 124% | 98.2% | 84.1% | 99.6% | 102% | 101% | 97.4
COc1cccc(-c2nn(C(C)(C)C)cc2-c2ccnc(NCCCNS(=O)(=O)c3ccc(C)cc3)c2)c1 | 107% | 105% | 69.8% | 102% | 102% |  | 99.5% | 112% | 108% | 100% | 103% | 85.3% | 98.8% | 102% | 92.8% | 94% | 94.6% | 103% | 100
OCCNc1nccc(N2CCN(c3ccnc4cc(Cl)ccc34)CC2)n1 | 51.3% | 45.7% | 71.3% | 88.9% | 72.2% | 71.4% |  | 94% | 84.1% |  | 84.5% | 47.7% | 94.4% | 92.5% | 77% | 15.5% | 66.5% | 52.4% | 
CSc1nc(NCc2ccccc2)c(C#N)c(-c2cccc([N+](=O)[O-])c2)n1 | 95.9% | 103% | 68.2% | 94.9% | 94.5% | 79% | 92.1% | 102% | 102% | 85.4% | 93.2% | 78.3% | 124% | 95.6% | 75.4% | 66.1% | 99.7% | 103% | 
C=CC(=O)Nc1cccc(Nc2nc(SC)nc(-c3cccc([N+](=O)[O-])c3)c2C#N)c1 | 52.2% | 33.7% | 23.2% | 79.5% | 37.5% | 65.7% |  | 25.3% | 46.8% | 53.2% | 62.9% | 60.8% | 32.1% | 55.6% | 42.6% | -1.13% (active) | 72.2% | 59.8% | 55.2
COc1ccc(-c2nc3ccc(-c4nc5ccc(N6CCN(c7ccncc7)CC6)cc5[nH]4)cc3[nH]2)cc1OC | 88.7% | 22.6% | 52.8% | 40.9% | 54.8% | 17.5% | 16.9% | 19.1% |  | 69.2% | 45.2% | 97.5% | 101% | 91.9% | 57.5% | 61.4% | 21.1% | 18.1% | 14.1
O=S(=O)(Nc1ccc(OC(F)F)cc1)c1ccc(-c2cnc(C3CC3)o2)cc1 | 38.4% | 55.6% | 42.7% | 75.8% | 67.6% | 44% | 72% | 85.3% | 63.9% | 61.7% | 77.5% | 60.2% | 102% | 79.4% | 47.2% | 16.9% | 66.8% | 50.1% | 
CN(Cc1cc(Cl)cc(Cl)c1O)Cc1cc(Cl)cc(Cl)c1O | 40.5% | 94.1% | 75.5% | 73.3% | 80.9% | 64.8% | 57.7% | 86.9% | 93.5% | 83.6% | 71.1% | 46.2% | 61.4% | 52.8% | 42.9% | 89.6% | 48.7% | 47.7% | 
O=C1CC(=NCC(=O)n2c(-c3ccccc3)nc3ccccc32)NN1 | 99.1% | 108% | 66.6% | 97.7% | 99.2% | 94.9% | 89.9% | 118% |  | 77.5% | 99% | 69.3% | 155% | 93.3% | 75.9% | 56.1% | 107% | 103% | 96.6
Cn1c(=O)c2c(nc3n(-c4ccc(Cl)cc4Cl)c(Sc4nc(-c5ccccc5)c(C#N)c(=O)[nH]4)cn23)n(C)c1=O | 63.1% | 57.1% | -5.62% (active) | 24.7% | 75.7% | 63.2% | 33.5% | 87.8% | 99% | 59.5% | 33% | -1.67% (active) |  | 14.2% | 59.4% | 33.5% |  | 75.8% | 90.4
COc1cc2nc(N3CCCC3)nc(NCc3ccccc3)c2cc1OC | 6.07% (active) | 18.7% | 69.1% | 95.6% | 67.2% | 97.3% | 10% | 57% | 106% | 74.7% | 69.6% | 52.1% | 100% | 62.2% | 65.8% | 36.3% | 5.92% (active) | 35.4% | 
